Reference: PubChem BioAssay (NCATS)
“And” between values parts separate entries of the source, which are not always exact repeats. Identical values can stand only once. Inconclusive results are not listed. Entries that show only a call come without a potency. A number with no mark means an inactive call. The source made the active and inactive calls. Unless noted, calls come from the whole dose curve; as a rule, active = well fitted curve in the direction sought with a large enough effect; inconclusive = small, poorly fitted or top-dose-only effect, or another doubt; inactive = no such curve, though single readings can be large; an effect the other way counts as inactive or inconclusive.

How the values were obtained:
[1] = target: Calcium and integrin-binding protein 1 (Homo sapiens) (UniProt Q99828); test: Primary qHTS for Identification of Calcium Integrin Binding Protein 1 (CIB1) Competitor (AID 1508620);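 note: GST tagged CIB1 binding a fluorescein labelled alphaIIb integrin peptide tracer; top concentration of the series differs between compounds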
In short: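 Fluorescence polarization competition: GST-tagged CIB1 (1 uM final) preincubated with compound 15 min at room temperature, then FITC-labelled alphaIIb peptide (100 nM final) added. After 15 min at room temperature, polarization read at Ex 480/Em 540.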

[2] = target: Cytochrome P450 2C9 (Homo sapiens) (UniProt P11712); test: Cytochrome P450 family 2 subfamily C member 9 (CYP2C9) small molecule antagonists: luciferase biochemical (cell-free) qHTS assay (AID 1645842; active = well fitted curve in the direction sought with a large enough effect in the repeat runs; an effect the other way counts as inactive or inconclusive; note: nearly all actives have a fitted effect of over 55% in size; note: potency is the fitted concentration of half-maximal effect)
In short: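 Luminescence, after 20 min with luciferin detection reagent, reflected CYP2C9 turnover during a 1 h NADPH-driven reaction at 37C. Enzyme-substrate mix contained 0.4% bovine serum albumin and was preincubated with compound 10 min at room temperature.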

[3] = Primary qHTS for inhibitors of nuclear receptor binding SET domain protein 2 (NSD2) in an isogenic RCH-ACV NSD2 p.E1099K mutant (9B) (AID 1645876); note: nearly all actives have a fitted effect of over 70% in size; note: potency is the fitted concentration of half-maximal effect
[4] = Primary qHTS for inhibitors of nuclear receptor binding SET domain protein 2 (NSD2) in an RCH-ACV wild type WT cells (2C) (AID 1645877); note: nearly all actives have a fitted effect of over 70% in size; note: potency is the fitted concentration of half-maximal effect
[5] = target: N-terminal Xaa-Pro-Lys N-methyltransferase 1 (Homo sapiens) (UniProt Q9BV86); test: Confirmatory qHTS for Inhibitors of N-terminal methyltransferase 1 (NTMT1): MTaseGlo Assay (AID 1645874); note: nearly all actives have a fitted effect of over 65% in size; note: potency is the fitted concentration of half-maximal effect
In short: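 Luminescent MTase-Glo read-out of SAH. 125 nM NTMT1, 100 uM SAM, 1 uM SPKRIA substrate, 30 min RT reaction after 15 min compound preincubation. Normalized to no-enzyme and DMSO controls; Hill fit.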

Sequence of Cytochrome P450 2C9 (Homo sapiens) (P11712 whole entry, looked up): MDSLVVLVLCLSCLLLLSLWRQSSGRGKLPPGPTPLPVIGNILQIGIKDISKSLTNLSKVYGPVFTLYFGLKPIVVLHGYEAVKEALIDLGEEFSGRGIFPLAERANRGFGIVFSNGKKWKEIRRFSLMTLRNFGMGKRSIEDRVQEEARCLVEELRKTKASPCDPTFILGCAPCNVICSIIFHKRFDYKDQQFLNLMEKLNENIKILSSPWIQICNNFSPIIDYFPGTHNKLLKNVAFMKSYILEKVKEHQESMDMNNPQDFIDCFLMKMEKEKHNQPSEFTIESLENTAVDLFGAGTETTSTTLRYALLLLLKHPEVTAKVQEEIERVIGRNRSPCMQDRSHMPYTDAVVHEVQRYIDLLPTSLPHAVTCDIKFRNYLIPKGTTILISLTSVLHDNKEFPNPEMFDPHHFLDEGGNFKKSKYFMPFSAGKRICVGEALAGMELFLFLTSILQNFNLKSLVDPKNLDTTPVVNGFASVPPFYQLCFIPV
Sequence of N-terminal Xaa-Pro-Lys N-methyltransferase 1 (Homo sapiens) (Q9BV86 whole entry, looked up): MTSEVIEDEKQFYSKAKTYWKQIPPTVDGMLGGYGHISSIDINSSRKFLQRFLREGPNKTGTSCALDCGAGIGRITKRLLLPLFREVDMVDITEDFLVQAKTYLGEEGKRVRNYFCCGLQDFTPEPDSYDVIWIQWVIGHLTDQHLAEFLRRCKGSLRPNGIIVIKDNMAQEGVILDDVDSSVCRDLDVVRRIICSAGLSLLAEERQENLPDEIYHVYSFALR
Sequence of Calcium and integrin-binding protein 1 (Homo sapiens) (Q99828 whole entry, looked up): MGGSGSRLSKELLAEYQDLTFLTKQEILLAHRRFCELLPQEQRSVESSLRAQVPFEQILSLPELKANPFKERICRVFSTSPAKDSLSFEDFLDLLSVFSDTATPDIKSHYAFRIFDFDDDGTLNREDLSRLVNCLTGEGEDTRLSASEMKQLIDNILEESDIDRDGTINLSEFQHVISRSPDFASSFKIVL

Row | Structure (SMILES) | Potency [1] | Potency [2] | Potency [3] | Potency [4] | Potency [5]
1 | COc1cc(NC(=O)c2cccc(-n3cc(NC(=O)Nc4cccc(C)c4)cn3)c2)cc(OC)c1OC | inactive | 2.68 µM (active) | 8.17 µM (active) | 9.16 µM (active) | 
2 | C/C(=N\N=C(N)N)c1cc(NC(=O)CCCCCCCCC(=O)Nc2cc(/C(C)=N/N=C(N)N)cc(/C(C)=N/N=C(N)N)c2)cc(/C(C)=N/N=C(N)N)c1 | inactive |  | 11.5 µM (active) | 11.5 µM (active) | 20 µM (active)
3 | CC1(C=O)CCCC2(C)C1CCC13CC(CO)C(CCC12)C3 (stereo not drawn) | inactive |  | inactive |  | 
4 | Cn1cc(-c2ccc3c(c2)CCN3C(=O)Cc2cccc(C(F)(F)F)c2)c2c(N)ncnc21 | inactive | 12 µM (active) |  | inactive | 
5 | C/C=C(/C)C(=O)O[C@@H]1C[C@@H](OC(=O)CC(C)C)C2(C)C3C(=O)C=C(C)C2C3C1(C)C (stereo partly drawn) | inactive |  | inactive |  | 
6 | O=C(Cc1c(F)cccc1F)Nc1cc(OCc2ccc(Cl)cc2)ccn1 | inactive |  | 18.3 µM (active) |  | inactive
7 | CC(C)=CCCC1(C)/C=C/C(OC(=O)C=C(C)C)C(C)(O)/C=C/C(=O)/C(CO)=C\C1 (stereo not drawn) | inactive |  | 11.2 µM (active) |  | 
8 | Cc1ccc(OC[C@H](O)[C@H](C)NC(C)C)c2c1CCC2 | inactive |  | inactive |  | 
9 | CC(C)c1cc(-c2ccc(F)c3ccccc23)nc(N)n1 | inactive | 4.25 µM (active) |  | inactive | 
10 | CC(C)(CNC(=O)c1cccc(-c2noc(C(F)(F)F)n2)c1)c1coc(-c2ccccc2)n1 | inactive |  | 20.9 µM (active) |  | 
11 | CN1CCN(c2ccc(Nc3cc(-c4cccc(-n5ccc6cc(C7CC7)cc(F)c6c5=O)c4CO)cn(C)c3=O)nc2)CC1 | inactive |  | 20.6 µM (active) |  | 
12 | COc1c(C(C)C)c(O)c(O)c2c1C(OC)[C@H]1OC(=O)[C@@]23CCCC(C)(C)[C@H]13 (stereo partly drawn) | inactive |  |  |  | inactive
13 | NCC(CNc1nc(Nc2cccc(NC(=O)N3CCCC3)c2)ncc1I)C(=O)c1cccs1 (stereo not drawn) | inactive |  | 1.15 µM (active) | 2.58 µM (active) | 22.4 µM (active)
14 | COc1cc2ncc(-c3ccccc3)nc2cc1OC | inactive |  | 20.5 µM (active) |  | 
15 | CCCCNc1ncc(-c2ccc(CN3CCOCC3)cn2)c(NC2CCC(O)CC2)n1 (stereo not drawn) | inactive | inactive |  | 632 nM (active) and 1.15 µM (active) | 
16 | CCN1CCN(Cc2ccc(NC(=O)c3ccc(C)c(Oc4ncnc5[nH]c(C)cc45)c3)cc2C(F)(F)F)CC1 | inactive |  | 2.05 µM (active) |  | 
17 | CN1CC2CN(c3ccc4oc5ccccc5c(=O)c4c3)CC2C1 (stereo not drawn) | inactive | inactive |  | 12.6 µM (active) | 
18 | C=C1/C(=C/C=C2\CCC[C@@]3(C)C2CCC3[C@H](C)/C=C/[C@@H](O)C2CC2)C[C@@H](O)C[C@@H]1O (stereo partly drawn) | inactive |  | 23 µM (active) |  | 
19 | C=C1C(=O)O[C@@H]2C[C@@]3(C)C[C@@H](O)C[C@H](C)C3=C[C@H]12 | inactive |  | 7.28 µM (active) |  | 
20 | C/C=C/C=C/C=C/C(=O)O[C@@H]1C=C2COC(=O)[C@]2(O)[C@@]2(C)CCCC(C)(C)[C@H]12 | inactive |  | 2.82 µM (active) |  | inactive
21 | S=C(c1ccc(-c2ccc(Cl)c(Cl)c2)o1)N1CCCCC1 | inactive | 3.38 µM (active) |  | inactive | 
22 | CC[C@@H](C)Nc1cc(C(=O)NC2CC3CC[C@@H](C2)N3c2ccc(C(=O)C3CC3)cn2)c(C)cc1C(N)=O (stereo partly drawn) | inactive |  | 0.0742 µM (active) | 0.105 µM (active) | inactive
23 | C[C@@]12C(=O)N(c3ccc(C(=O)Nc4cccc5cccnc45)cc3)C(=O)[C@@H]1[C@@H]1C=C[C@H]2C1 | inactive |  | inactive |  | 
24 | C=C1C(=O)OC2/C=C(\CO)CC/C=C(\C=O)C(OC)C(OC(=O)C(C)CC)C12 (stereo not drawn) | inactive |  | 7.96 µM (active) |  | 
